This assay deals with MILI (PIWIL2) piRISC loaded with L1MC piRNA (26 nt). In words: pre-steady-state target cleavage rate (min^-1); guide: L1MC piRNA 5'p-UAACUAAAUACUAUGCAAGCUGUAGG; MIWI and MILI are mouse PIWI proteins and EfPiwi is from a freshwater sponge; tags in brackets are library labels; higher = faster piRNA-guided slicing of the target. Put shortly: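 In HEPES–potassium acetate buffer at 33 °C, […] transcribed, DNA-blocked target RNA library was mixed with 1 nM active affinity-purified piRISC carrying one synthetic guide, with or without 500 nM GTSF1 partner protein, for 0–8 or 0–960 min. Uncleaved targets were sequenced and normalised to depth and to weakly complementary targets; three trials were pooled and k3 was capped at 0.0001 min^-1. The pre-steady-state cleavage rate followed from a burst-and-steady-state fit.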

Setting [1] is: auxiliary factor: 500 nM mouse GTSF1.
The mark [2] stands for this setting: auxiliary factor: none (no GTSF1).

± gives the standard deviation.
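Also: 1 nM active piRISC with 0.1 nM target library at 33 °C single turnover.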

As for UCCUGGAUCUGCAUGCAUAGUAUUUAGUUA, the “pre-steady-state target cleavage rate” value was determined as 0.209 ± 0.015 under setting [1] and 0.00837 ± 0.0023 under setting [2].

Regarding UCCUGGUACAGCUUGCAUAGUAUUUAAUUA, the “pre-steady-state target cleavage rate” value worked out at 0.0793 ± 0.022 under setting [1] and 0.00528 ± 0.0035 under setting [2].

In the case of UCCUGGAUGUCCUUGCUUAGUAUAUAGUUA, the “pre-steady-state target cleavage rate” value turned out to be 0.0347 ± 0.0085 under setting [1] and 0.0039 ± 0.0023 under setting [2].

For UCCUCCGUACAGCUUGCAUAGUAUUUAGUUA, the “pre-steady-state target cleavage rate” value is, setting by setting: under setting [1], 0.272 ± 0.014; under setting [2], 0.0094 ± 0.0023.

For the sequence UCCUGGUACAGCUUGCAUAGUUUUAAGUUA, the “pre-steady-state target cleavage rate” value runs as follows: under setting [1], 0.0506 ± 0.014; under setting [2], 0.00428 ± 0.0033.

Consider UCCUGGUACAGCAUGGAUAGUAUUUAGUUA, for which the “pre-steady-state target cleavage rate” value reads like this: under setting [1], 0.197 ± 0.019; under setting [2], 0.0172 ± 0.0046.

On to UCCUGGAUGAAGCUUGCAUAGUAUUUAGUUA, for which the “pre-steady-state target cleavage rate” value is, setting by setting: under setting [1], 0.224 ± 0.02; under setting [2], 0.0106 ± 0.0031.

In the case of UCCUGGUACAGCUUGCAUAGUAUAUUAGUUA, the “pre-steady-state target cleavage rate” value was found to be 0.26 ± 0.039 under setting [1] and 0.0117 ± 0.0038 under setting [2].

Take UCCUGGAUGAGGUAGCAUAGUAUUUAGUUA: the “pre-steady-state target cleavage rate” value under setting [1] worked out at 0.0611 ± 0.0091 and the “pre-steady-state target cleavage rate” value under setting [2] is 0.00664 ± 0.0022.

For the sequence UCCUGGUACAGCUUGCAUAGUCAUUUAGUUA, the “pre-steady-state target cleavage rate” value by setting is: under setting [1], 0.0147 ± 0.0072; under setting [2], 0.00451 ± 0.0041.

Turning to UCCUGGAUGUGCUAGCAUAGAAUUUAGUUA, the “pre-steady-state target cleavage rate” value under setting [1] worked out at 0.0105 ± 0.0042 and the “pre-steady-state target cleavage rate” value under setting [2] is 0.00267 ± 0.0022.

On to UCCUGGAACAGCUACCAUAGUAUUUAGUAA, for which the “pre-steady-state target cleavage rate” value under setting [1] turned out to be 0.23 ± 0.028 and the “pre-steady-state target cleavage rate” value under setting [2] came out at 0.00298 ± 0.0029.

As to UCCUGGAACAGCUUGGUAAGUAUUUAGUAA, the “pre-steady-state target cleavage rate” value reads like this: under setting [1], 0.11 ± 0.017; under setting [2], 0.00425 ± 0.0016.

UCCUGGUACAGCUUGCAUAUGUAUUUAGUUA: the “pre-steady-state target cleavage rate” value under setting [1] amounted to 0.00566 ± 0.0049 and the “pre-steady-state target cleavage rate” value under setting [2] came out at 0.00451 ± 0.0033.

Consider UCCUGGAUGAGCUUGCAUGGUAUUUAGUUA, for which the “pre-steady-state target cleavage rate” value reads like this: under setting [1], 0.195 ± 0.023; under setting [2], 0.017 ± 0.0046.

Regarding UCCUGGAUGUGCUAGCAUAGUUUUUAGUUA, the “pre-steady-state target cleavage rate” value under setting [1] was 0.0108 ± 0.0046 and the “pre-steady-state target cleavage rate” value under setting [2] is 0.00466 ± 0.0027.

For the sequence UCCUGGAUGUCCUUGCAAUGUAUUUAGUUA, the “pre-steady-state target cleavage rate” value came to 0.0105 ± 0.0042 under setting [1] and 0.00626 ± 0.0014 under setting [2].

Consider UCCUGGAUGUCGUUGCAUUGUAUUUAGUUA, for which the “pre-steady-state target cleavage rate” value is 0.0197 ± 0.0048 under setting [1] and 0.00572 ± 0.0024 under setting [2].

With UCCUGGAUGAGCUUGCAGAGUAUUUAGUUA, the “pre-steady-state target cleavage rate” value runs as follows: under setting [1], 0.0869 ± 0.0095; under setting [2], 0.00792 ± 0.0024.

UCCUGGAUCACCUUGCUUAGUAUUUAGUUA: the “pre-steady-state target cleavage rate” value under setting [1] turned out to be 0.176 ± 0.025 and the “pre-steady-state target cleavage rate” value under setting [2] worked out at 0.008 ± 0.0023.

As to UCCUGGAACAGCUUGCAUAGUCAUUUAGUUA, the “pre-steady-state target cleavage rate” value turned out to be 0.0205 ± 0.008 under setting [1] and 0.00479 ± 0.0022 under setting [2].

For the sequence UCCUGGAUCAGCAUGCAUAGUAUUUACUUA, the “pre-steady-state target cleavage rate” value by setting is: under setting [1], 0.126 ± 0.016; under setting [2], 0.00358 ± 0.0024.

As for UCCUGGAUCAGCUAGCAUAGUAUAUAGUUA, the “pre-steady-state target cleavage rate” value runs as follows: under setting [1], 0.22 ± 0.02; under setting [2], 0.00644 ± 0.0023.

For the sequence UCCUGGAUGAGCUUGCAUAGUUAUUAGUUA, the “pre-steady-state target cleavage rate” value runs as follows: under setting [1], 0.00731 ± 0.0048; under setting [2], 0.00364 ± 0.0023.

In the case of UCCUGGAUGUGGUUGCUUAGUAUUUAGUUA, the “pre-steady-state target cleavage rate” value worked out at 0.107 ± 0.02 under setting [1] and 0.0132 ± 0.0037 under setting [2].

In the case of UCCUGGAUGUCGUUGCAUAAUAUUUAGUUA, the “pre-steady-state target cleavage rate” value under setting [1] is 0.0662 ± 0.017 and the “pre-steady-state target cleavage rate” value under setting [2] amounted to 0.00621 ± 0.0023.

As to UCCUGGAUGUCGAUGCAUGGUAUUUAGUUA, the “pre-steady-state target cleavage rate” value under setting [1] stood at 0.0229 ± 0.0078 and the “pre-steady-state target cleavage rate” value under setting [2] is 0.00372 ± 0.0028.

As for UCCUGGAUGUCGUUGCAUAGUAUUUGAGUUA, the “pre-steady-state target cleavage rate” value is, setting by setting: under setting [1], 0.145 ± 0.034; under setting [2], 0.00339 ± 0.0032.

For UCCUGGAUGUCCUUGCAUAGAUUUUAGUUA, the “pre-steady-state target cleavage rate” value under setting [1] was 0.0121 ± 0.0046 and the “pre-steady-state target cleavage rate” value under setting [2] was determined as 0.00402 ± 0.0018.

As to UCCUGGUACAGCUUGCAUACUAAUUAGUUA, the “pre-steady-state target cleavage rate” value turned out to be 0.0462 ± 0.019 under setting [1] and 0.00356 ± 0.0031 under setting [2].

With UCCUGGUACAGCUUGGUUAGUAUUUAGUUA, the “pre-steady-state target cleavage rate” value by setting is: under setting [1], 0.192 ± 0.023; under setting [2], 0.0135 ± 0.0038.

As to UCCUGGAUCAGCUAGCAUAGUAUUUUGUUA, the “pre-steady-state target cleavage rate” value turned out to be 0.19 ± 0.021 under setting [1] and 0.00333 ± 0.0023 under setting [2].

For UCCUGGAUGAGGUUGCAUAGUAUUUAGUAA, the “pre-steady-state target cleavage rate” value under setting [1] came out at 0.0985 ± 0.018 and the “pre-steady-state target cleavage rate” value under setting [2] was 0.004 ± 0.0027.

Consider UCCUGGAACAGCUUGGAUAGUAUUUUGUUA, for which the “pre-steady-state target cleavage rate” value by setting is: under setting [1], 0.203 ± 0.034; under setting [2], 0.00404 ± 0.0026.

Regarding UCCUGGAUGUCCUUGCAUUGUAAUUAGUUA, the “pre-steady-state target cleavage rate” value was 0.014 ± 0.0069 under setting [1] and 0.00354 ± 0.0025 under setting [2].

Regarding UCCUGGAUGUCGAUGCAUAGUACUUUAGUUA, the “pre-steady-state target cleavage rate” value was 0.0153 ± 0.0039 under setting [1] and 0.00479 ± 0.0029 under setting [2].

UCCUGGAUGUCGUUGCAUAGUAUUUUAGUUA: the “pre-steady-state target cleavage rate” value is, setting by setting: under setting [1], 0.125 ± 0.02; under setting [2], 0.00632 ± 0.0029.

In the case of UCCUCCUACAGCUUGCAUUGUAUAUAGUUA, the “pre-steady-state target cleavage rate” value worked out at 0.177 ± 0.018 under setting [1] and 0.00393 ± 0.0025 under setting [2].

In the case of UCCUGGAUGUCGUGGCAUAGUAUUUAGUUA, the “pre-steady-state target cleavage rate” value reads like this: under setting [1], 0.0441 ± 0.011; under setting [2], 0.00558 ± 0.0029.

Consider UCCUGGAACAGCUUGCAUAGUAUUUAGUAUA, for which the “pre-steady-state target cleavage rate” value was 0.273 ± 0.027 under setting [1] and 0.00406 ± 0.0038 under setting [2].

For the sequence UCCUGGAUGUCCUUGCAAAGUAAUUAGUUA, the “pre-steady-state target cleavage rate” value by setting is: under setting [1], 0.018 ± 0.0064; under setting [2], 0.00522 ± 0.0014.

Regarding UCCUGGUACAGCUUGCAUAGCAUUUAGUUA, the “pre-steady-state target cleavage rate” value amounted to 0.117 ± 0.03 under setting [1] and 0.00488 ± 0.0026 under setting [2].

As for UCCUGGAUGUCCUAGCAUAGUAUUAAGUUA, the “pre-steady-state target cleavage rate” value was 0.0366 ± 0.0077 under setting [1] and 0.00287 ± 0.0022 under setting [2].

Regarding UCCUGGAUCAGCUAGCAUAGAAUUUAGUUA, the “pre-steady-state target cleavage rate” value under setting [1] worked out at 0.0367 ± 0.0066 and the “pre-steady-state target cleavage rate” value under setting [2] is 0.00247 ± 0.0025.

Take UCCUGGAUGUCGUUGCAUAGUAUUUAAGUUA: the “pre-steady-state target cleavage rate” value reads like this: under setting [1], 0.191 ± 0.032; under setting [2], 0.00676 ± 0.0028.

Consider UCCUGGAUGUCCUUGCAUAGUACUUUAGUUA, for which the “pre-steady-state target cleavage rate” value under setting [1] was 0.0282 ± 0.011 and the “pre-steady-state target cleavage rate” value under setting [2] came to 0.00534 ± 0.0022.

Consider UCCUGGAUGUCCUUGCAUAGGUAUUUAGUUA, for which the “pre-steady-state target cleavage rate” value is, setting by setting: under setting [1], 0.00785 ± 0.0038; under setting [2], 0.00689 ± 0.0025.

As for UCCUGGAUGUCGAUGCAUAGUUAUUAGUUA, the “pre-steady-state target cleavage rate” value by setting is: under setting [1], 0.00565 ± 0.0033; under setting [2], 0.0042 ± 0.0022.

Regarding UCCUGGAUGUCGUUGCGUAGUAUUUAGUUA, the “pre-steady-state target cleavage rate” value is, setting by setting: under setting [1], 0.0164 ± 0.0059; under setting [2], 0.00779 ± 0.0026.

For the sequence UCCUGGAACAGCUUGCUAUGUAUUUAGUUA, the “pre-steady-state target cleavage rate” value was determined as 0.0569 ± 0.017 under setting [1] and 0.00412 ± 0.0022 under setting [2].

For the sequence UCCUGGAUCAGCUUGCAAAGUAUUUACUUA, the “pre-steady-state target cleavage rate” value reads like this: under setting [1], 0.0828 ± 0.013; under setting [2], 0.00392 ± 0.0024.

Consider UCCUGGAUGAGCAUGGAUAGUAUUUAGUUA, for which the “pre-steady-state target cleavage rate” value turned out to be 0.189 ± 0.019 under setting [1] and 0.0105 ± 0.0024 under setting [2].

As for UCCUGGAUCAGCUUGGUAAGUAUUUAGUUA, the “pre-steady-state target cleavage rate” value amounted to 0.0316 ± 0.0076 under setting [1] and 0.00588 ± 0.0023 under setting [2].

On to UCCUGGUACAGCUUCCAUUGUAUUUAGUUA, for which the “pre-steady-state target cleavage rate” value is 0.113 ± 0.039 under setting [1] and 0.00415 ± 0.0035 under setting [2].

With UCCUGGUUCAGGUUGCAUAGUAUUUAGUUA, the “pre-steady-state target cleavage rate” value runs as follows: under setting [1], 0.21 ± 0.023; under setting [2], 0.0182 ± 0.005.

UCCUGGAUGUGCUUGGAUAGUAUAUAGUUA: the “pre-steady-state target cleavage rate” value reads like this: under setting [1], 0.118 ± 0.026; under setting [2], 0.00335 ± 0.0032.

In the case of UCCUGGAUGAGCAUUGCAUAGUAUUUAGUUA, the “pre-steady-state target cleavage rate” value by setting is: under setting [1], 0.212 ± 0.022; under setting [2], 0.0105 ± 0.0025.

As for UCCUGGAUGUGCUUGCAUUGUAAUUAGUUA, the “pre-steady-state target cleavage rate” value was 0.0229 ± 0.0072 under setting [1] and 0.00338 ± 0.0033 under setting [2].

UCCUGGAUGUCCUUGCAUAGUCAUUUAGUUA: the “pre-steady-state target cleavage rate” value reads like this: under setting [1], 0.00722 ± 0.0051; under setting [2], 0.00338 ± 0.003.

With UCCUGGAUGUCGUUGCAUAGUAUUUGGUUA, the “pre-steady-state target cleavage rate” value came to 0.145 ± 0.031 under setting [1] and 0.00722 ± 0.003 under setting [2].

Source of the values: the supplement of paper PMC10338343.
